PubChem BioAssay (Tox21)
Records with an inconclusive call do not appear. Values without a mark were called inactive. The call rests on the fitted dose curve; in most records, active means well fitted activation curve with a large enough effect in the signal ratio in the repeat runs, with a control signal flat (not every such curve was filed as active); inconclusive means weak or mixed curves; inactive means flat fitted curve, though single readings scatter; the % refers to the signal ratio.

Assay: qHTS assay for small molecule activators of the heat shock response signaling pathway (AID 743210)
Conditions: HeLa HSE-bla reporter, beta-lactamase ratio, 5 h; series mostly up to 62.6 µM; activation: at the top concentration
Description: U.S. Tox21 Program National Center for Advancing Translational Sciences [NCATS] NIH Chemical Genomics Center [NCGC] U.S. Environmental Protection Agency [EPA] National Institutes of Environmental Health Sciences [NIEHS] National Toxicology Program [NTP] U.S. Food and Drug Administration [FDA] Tox21 Assay Overview: Various chemicals, environmental and physiological stress conditions may lead to the activation of heat shock response/ unfolded protein response (HSR/UPR). There are three heat shock transcription factors (HSFs) (HSF-1, -2, and -4) mediating transcriptional regulation of the human HSR. To identify the compounds that activate HSR signaling, HSE-bla HeLa cell line (Invitrogen, Carlsbad, CA, USA) containing a beta-lactamase reporter gene under the control of the heat shock response elements was used to screen the Tox21 10K compound library.
Tox21 Assay Protocol Summary: The CellSensor HSE-bla HeLa cells (Invitrogen, Carlsbad, CA, USA) were dispensed at 1500 cells/6uL/well into 1536-well black wall/clear bottom plates using a Multidrop combi (Thermo Fisher Scientific, Waltham, MA) dispenser. After the assay plates were incubated at 37 C and 5% CO2 overnight, 23 nL of compounds dissolved in DMSO, positive controls or DMSO only was transferred to the assay plate by a Pintool station (Kalypsys, San Diego, CA). The plates were incubated at 37 C for 5 h. After 1 uL of LiveBLAzerTM B/G FRET substrate was added using a Flying Reagent Dispenser (Beckman Coulter, Indianapolis, IN, USA), the plates were incubated at room temperature for 2.5 h, and fluorescence intensity was measured by an Envision plate reader (PerkinElmer, Shelton, CT).
On the % scale 0 is the no-effect control and ±100 the full control effect.

First: CCc1ccc(CC)cc1
Second: O=Cc1ccc(C(=O)O)cc1
The “activation” value of the first is higher: 0.273% [at 81.1 µM] for the first, -2.33% [at 81.1 µM] for the second.

Going from `COc1ccc(Cl)cc1C` to `O=C(c1ccccc1)c1cccc(O)c1`, the “activation” value rises from -0.472% [at 81.1 µM] to -0.0248% [at 81.1 µM].

In the case of `C=CCn1cc[n+](C)c1`, the “activation” value is reported as -0.84% [at 81.1 µM].

First: CC(=O)/C=C/C=C1/C2CCC(C2)C1(C)C (stereo not given)
Second: CC(=O)OC1CCC(C(C)(C)C)CC1 (stereo not given)
The “activation” value of the first is higher: 2.84% for the first, 1.04% for the second.

Compared with `C[C@@H](CN1CC(=O)NC(=O)C1)N1CC(=O)NC(=O)C1`, `CC12CCCC=C1C(=O)OC2=O` (stereo not given) is higher in “activation” value: -1.64% for the first, -0.583% for the second.

First: Cc1cc(=O)oc2cc(O[C@@H]3SC[C@@H](O)[C@H](O)[C@H]3O)ccc12
Second: CN(C)CCc1c[nH]c2ccc(C[C@H]3COC(=O)N3)cc12
The “activation” value of the first is lower: -2.99% for the first, -0.1% for the second.

Compared with `CCCCCCC(O)CO` (stereo not given), `CCCCCCCC(=O)N(C)C` is higher in “activation” value: -1.21% for the first, -0.772% for the second.

First: O=C(O)Cc1c(Cl)ccc(Cl)c1Cl
Second: Clc1cc(Cl)c(Cl)c(Cl)c1Cl
The “activation” value of the first is lower: -1.62% for the first, 0.251% for the second.

Compared with `COC(=O)c1ccccc1Cl`, `CSC(=O)c1cccc2nnsc12` is higher in “activation” value: -1.59% for the first, -0.381% for the second.

Compared with `CCCCC(O)/C=C(C)/C=C/C=C/C(=O)N1CCCC1=O` (stereo not given), `C/C=C/C(=O)CCCC` is higher in “activation” value: -1.12% for the first, 0.0296% for the second.

First: O=C(O)P(=O)(O)O
Second: O=S(=O)(O)CC(O)CCl (stereo not given)
The “activation” value of the first is higher: -1.49% for the first, -2.03% for the second.

Compared with `CCCCCCCCOCCC#N`, `CCCCCC(CC)OC(=O)CCCOc1ccc(Cl)cc1Cl` (stereo not given) is higher in “activation” value: -0.675% for the first, -0.0889% for the second.

Going from `CC(=O)Nc1ccc(OCCOCCOc2ccc(NC(C)=O)cc2)cc1` to `CN(C)CCC[C@@]1(c2ccc(F)cc2)OCc2cc(C#N)ccc21`, the “activation” value rises from -0.885% to 0.703%.

Compared with `CCCc1ncc(C(=O)O)s1`, `CC(C)(C)c1ccc(C(=O)CCCCl)cc1` is higher in “activation” value: 0.05% for the first, 1.09% for the second.

Compared with `CC(C)(C)NCC(O)COc1cccc2c1CCC(=O)N2` (stereo not given), `COCCCOc1cc(C[C@@H](C[C@H](N)[C@@H](O)C[C@H](C(=O)NCC(C)(C)C(N)=O)C(C)C)C(C)C)ccc1OC` is higher in “activation” value: -0.349% for the first, -0.331% for the second.

First: CN1CCN(C(=O)C2CCCCC2)CC1
Second: C[C@H]1COc2c(C3(N)CC3)c(F)cc3c(=O)c(C(=O)O)cn1c23
The “activation” value of the first is higher: 2.37% for the first, -0.291% for the second.

First: Cc1ccc2cccnc2c1
Second: Cc1cc(C)c(N)c(Cl)c1
The “activation” value of the first is lower: -0.212% for the first, 0.0523% for the second.

First: CC1=C(O)C(=O)CO1
Second: C=CCON/C(CCC)=C1\C(=O)CC(C)(C)C(C(=O)OC)=C1O
The “activation” value of the first is higher: 0.0663% for the first, -0.998% for the second.

Going from `CC1(C)C(=O)C(C)(C)C1=O` to `CC(O)CCCCn1c(=O)c2c(ncn2C)n(C)c1=O` (stereo not given), the “activation” value falls from -0.451% to -0.893%.

Going from `CC(=O)OC/C=C(/C)CCC=C(C)C` to `N[C@H]1C(O)O[C@H](CO)[C@@H](O)[C@@H]1O` (stereo not given in full), the “activation” value falls from -0.114% to -0.601%.

For `CCCCCCCCCCCCCCCC(=O)OC`, the “activation” value was 0.139% [at 29.1 µM].
